Test results from PubChem BioAssay AID1566 (Sanford-Burnham Center for Chemical Genomics, 2009).
“And” between values parts separate entries of the source, which are not always exact repeats. Equal entries are not always repeated. Screen size: about 290,000 compounds; about 1,800 (0.62%) were called active. The list comes from a sample in which actives are over-represented; it also holds similar structures and randomly drawn compounds. A number with no mark means an inactive call. Cut-off read from the data, not from the text of the source: active = inhibition above about 50%; inactive = the rest.

experiment: inhibition of NOD2-driven NF-kB reporter – cell-based, luminescence, uHTS, HEK293 (AID 1566); conditions: HEK293 NOD2/NF-kB luciferase reporter, at 4 µM, hits give high values

Structure (SMILES)	inhibition
c1ccc(CCNc2ncnc3ccccc23)cc1	28.7%
COc1cc(/C=N/N2CCN(Cc3ccc(C)cc3)CC2)cc(OC)c1O	2.5%
Cc1nc2cc(N3CCCCC3)c(NC(=O)c3ccncc3)cc2c(=O)n1Cc1ccccc1	10.5%
COc1ccc(-n2c(=S)[nH]c3cc(C(=O)Nc4cccc(C)c4)ccc3c2=O)cc1	-42%
CC(=O)Nc1ccccc1OCC(=O)N(Cc1ccccc1)C(C)C	19.2%
O=C(NCCCNc1ccnc2cc(Cl)ccc12)c1ccccc1F	28.3%
Cc1ccc2c(COC(=O)c3c(C)noc3C)cc(=O)oc2c1	0.4%
Cn1c(=O)c2c(nc(Oc3ccccc3)n2C)n(C)c1=O	4.8% and 12.7%
COC(=O)c1ccc(CC(=O)c2ccc(O)cc2O)o1	43.8%
COCC(=O)Nc1nc2ccc(C)cc2s1	-98.9%
Cc1cc(C(=O)CN2CCCCC2)c(C)n1-c1ccc(F)cc1	-23.5%
COc1ccc(/C=N/NC(=O)c2sc(C)nc2C)cc1	13.6%
O=C(COC(=O)c1ccccc1O)Nc1cccc(S(=O)(=O)NC2=NCCCCC2)c1	14.9%
CCOc1ccc(/C=C/C(=O)Nc2ccc3[nH]c(=O)[nH]c3c2)cc1	6.2%
CCCC(=O)N(CCN1CCOCC1)c1nc2c(OCC)cccc2s1	5.2%
COc1ccc(NC(=O)c2sc3nc(N4CCOCC4)c4c(c3c2N)CCCC4)c(OC)c1	30.8%
CC(=O)Nc1ccc(/C(C)=N/NC(=O)c2ccc(CN3CCOCC3)cc2)cc1	6.9%
COc1ccc(N2CCN(C(=O)c3nc4nc(C)cc(C)n4n3)CC2)cc1	7.4%
Cc1occc1C(=O)n1nnc2ccccc21	7.3%
CCOC(=O)N/N=C/c1c(C)nn(-c2ccccc2Cl)c1Cl	-45.5%
Cc1cc(C(=O)COC(=O)c2ccc(O)cc2)c(C)n1CC1CCCO1 (centres undefined)	-113%
CC1(C)c2ccccc2N2CCC(=O)NC21/C=C/c1ccco1 (centres undefined)	3.8%
CN(C)C(=O)c1ccc2c3c(cccc13)CC2	17.8%
COc1ccc(-n2c3c(cc(C#N)c2=O)C(=O)CCC3)cc1	6.2%

Structure (SMILES)	inhibition
O=C(OC1CCCCC1)c1ccc(NC(=O)C2CCCCC2)cc1	8.6%
Cc1ccc(NC(=S)N2CCC(NC(=O)c3ccccc3)CC2)cc1	93% (active)
COc1cccc(C(=O)NNC(=O)C(=O)Nc2ccc(C)cc2)c1	4.6%
COc1ccc(Cc2nnc(SCc3ccc([N+](=O)[O-])cc3)o2)cc1	56.9% (active)
O=C(/C=C/c1cn(-c2ccccc2)nc1-c1cccnc1)N1CCCC1	50.2% (active)
O=C(O)Cc1sc(NCCc2ccccc2)nc1-c1ccc(F)cc1	-6.1%
COC(=O)Cc1[nH]n(-c2nc3ccccc3s2)c(=O)c1C(C)=Nc1ccc(Cl)cc1	6.3%
CN1CCN(c2ccc(-c3ccc4ccccc4n3)cc2)CC1	79.9% (active)
CC(=O)c1c(C)oc2ccc(OCc3ccccc3)cc12	-10.9%
O=C(Nc1ccc(Cl)cc1)c1cc(Br)ccc1OCC(=O)N1CCOCC1	40%
Cc1nn(-c2ccccc2)c(=O)c2ccccc12	-1.4%
Cc1cccc(SCC(=O)Nc2ccc3c(c2)OCCO3)c1	-70.2%
CSc1ccc(C(=O)C2CCCN(C(=O)CCc3c(C)nn(C)c3C)C2)cc1 (centres undefined)	50.1% (active)
COc1ccc(/C(N)=N/OC(=O)Cc2ccccc2[N+](=O)[O-])cc1	-2.6%
Cc1cccc(C(=O)c2cnc3ccccc3c2-c2ccccc2)c1	1.1%
C=C(C)COc1ccc2c(C)c(CC(=O)N3C[C@H]4C[C@@H](C3)c3cccc(=O)n3C4)c(=O)oc2c1	5%
CC(OC(=O)Cc1ccc(Cl)cc1)C(=O)NCCC1=CCCCC1 (centres undefined)	17.9%
COc1ccc(-c2ccc3ccccc3n2)cc1	-226%
Cc1nn(C(=O)CCCn2cc([N+](=O)[O-])cn2)c(C)c1Cl	16.7%
CCc1ccc(-c2nc(CSCC(=O)NCc3ccco3)c(C)o2)cc1	50% (active)
O=S(=O)(c1ccccc1)N1CCC(O)(CSc2ccc(Cl)cc2)CC1	56.9% (active)
COCCn1c(C)cc(C(=O)COC(=O)c2ccccc2Br)c1C	68.7% (active)
CCc1nc(SCC(=O)N2CCCc3ccccc32)c2oc3ccccc3c2n1	37%
Cc1ccc(OCC(=O)O/N=C(\N)c2ccncc2)cc1C	-6.1%

Structure (SMILES)	inhibition
Cc1cnc(NC(=O)c2c(-c3ccccc3)noc2C)s1	5.6%
C=CCN=C1NN=C(c2cc(C)n(CCOC)c2C)CS1	65.1% (active)
CCOC(=O)CC1C(=O)NCCN1c1nc2c(C)cccn2c(=O)c1/C=C1\SC(=S)N(CC(C)C)C1=O (centres undefined)	51.8% (active)
CN1C(=O)/C(=C/c2ccccc2F)Sc2ccc(C(=O)NCC3CCCO3)cc21 (centres undefined)	17%
COC(=O)c1c(-c2ccccc2)csc1NC(=O)CSc1ncnc2sc(C)c(C)c12	34.6%
O=C(NCC1OCCc2ccccc21)c1ccc(NC(=O)c2cccc(Br)c2)cc1 (centres undefined)	2.8%
O=C(Nc1nncs1)C1COc2ccccc2O1 (centres undefined)	-9%
COc1ccc(/C(O)=C/c2nc3ccccc3n(-c3ccccc3)c2=O)cc1	24.8%
COc1ccc(NC(=O)CCn2c(=O)c3cccn3c3ccccc32)c(OC)c1	38.3%
COCc1cc(C)nc(Nc2ccccc2OC)c1C#N	3%
COc1cccc(C(=O)O/N=C(\C)c2cnccn2)c1	4.6%
CN(C)N1C(N)=C(C#N)C(c2ccc(F)cc2)C2=C1CC(C)(C)CC2=O (centres undefined)	-11.2%
O=c1c(Cl)c(N2CCCCC2)cnn1-c1nc2ccccc2[nH]1	-7.2%
Cc1c(/C(O)=C2/C(=O)C(=O)N(CCN3CCOCC3)C2c2cccnc2)cnn1-c1ccccc1 (centres undefined)	8.5%
CCC(C)c1cc(S(=O)(=O)N2CCOCC2)ccc1OC (centres undefined)	-10.6%
CN(C(=O)Cn1nnc2ccccc2c1=O)C1CCCCC1	6.8%
c1ccc(-c2ccccc2OCCCN2CCOCC2)cc1	-29.3%
CCn1c(SCC(=O)Nc2nc(-c3ccccc3)cs2)nnc1-c1ccccc1O	11.1%
CC(=O)Nc1ccc(S(=O)(=O)Nc2ccc3ccccc3n2)cc1	10.8%
C=CCn1c(C)cc(C(=O)COc2ccc(S(=O)(=O)N3CCCC3)cc2[N+](=O)[O-])c1C	-1.6%
CN(C(=O)c1cnc(N2CCN(c3ncccn3)CC2)c2ccccc12)c1ccc(Cl)cc1	15.1%
C=CCc1ccccc1OCC(=O)NNC(=S)NCc1ccccc1	64.8% (active)
COc1ccc(-c2nc3ccccc3s2)cc1	-217%
COc1ccc(-c2nc(CN3CCN(c4ccccc4OC)CC3)c(C)o2)cc1	1.8%

Structure (SMILES)	inhibition
CCN1CCN(Cc2ccc(NC(=O)c3cc(NC(=O)C(=O)c4c[nH]c5ccccc45)cc(OC)c3)cc2C(F)(F)F)CC1	5.4%
Cc1ccc(C)c(NC(=O)CCN2C(=O)c3ccccc3C2=O)c1	-5.3%
CCCc1sc(N/N=C/c2ccccn2)nc1-c1ccc(Br)cc1	-44.6%
COc1ccc(S(=O)(=O)Nc2cccc(S(=O)(=O)N3CCCCCC3)c2)cc1	-4.9%
COc1cc(CN2CCC(Cc3ccccc3)CC2)cc([N+](=O)[O-])c1O	-1.9%
CCOc1ccccc1NC(=O)CNC(=O)CNC(=O)Cc1ccccc1	-3.4%
Cc1ccc(-n2c(C)cc(C3=NNC(=NC4CC4)SC3)c2C)cc1C	-57.3%
CCOc1cc(/C=C2\SC(=O)N(CC(=O)Nc3ccccc3F)C2=O)cc([N+](=O)[O-])c1O	55.8% (active)
CCc1nnc(NC(=O)c2ccc(S(=O)(=O)N3CCc4ccccc4C3)cc2)s1	25.4%
CCN(CC(=O)N(CC(C)C)c1c(N)n(CC(C)C)c(=O)[nH]c1=O)Cc1nc2ccccc2c(=O)[nH]1	13.4%
CCCCNC(=S)N/N=C/c1cccc(OCC)c1O	-5.1%
CC(C)(C)C(=O)C[n+]1cccc(C(N)=O)c1	12.8%
Brc1ccc2ncnc(NCc3ccccc3)c2c1	79% (active)
C=CCN=C1NN=C(c2ccc3c(c2)OCCO3)CS1	37.7%
COc1ccc(S(=O)(=O)N2CCN(CC(O)COc3ccc(C#N)cc3)CC2)cc1OC (centres undefined)	1.5%
COc1ccc(-c2nsc3c(N4CCCC4)ncnc23)cc1	-61.9%
O=C(CCl)Nc1cccc(Oc2cnccn2)c1	-47.8%
CCOC(=O)Cc1nnc2c(Nc3ccccc3F)nc3nonc3n12	55.4% (active)
CC(C)[C@H](NC(=O)OC(C)(C)C)C(=O)N/N=C/c1cccc2nccnc12	10.5%
COc1ccc(-c2cc(=O)oc3cc(OCC(C)=O)ccc23)cc1	-11.8%
CC(C)(C)NC(=O)CSc1nc2scc(-c3ccccc3)c2c(=O)[nH]1	25.9%
COc1cccc(OC)c1C(=O)Nc1ccc(N2CCN(C(=O)c3ccco3)CC2)cc1	0.8%
